From PubChem
Only a selection was taken, and hits are over-represented in it overall.
TbREL1 primary: TbREL1 inhibition, primary screen. TbREL1 RNA ligation, FRET fluorescence. inhibition, % at 9.66 µM. AID 1117264. 0.49% of 89,000 active. P86926;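 active = inhibition above the mean inhibition across all screened compounds plus 3 SD, cut at about 11% in these data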
Target sequence (P86926 whole entry, looked up): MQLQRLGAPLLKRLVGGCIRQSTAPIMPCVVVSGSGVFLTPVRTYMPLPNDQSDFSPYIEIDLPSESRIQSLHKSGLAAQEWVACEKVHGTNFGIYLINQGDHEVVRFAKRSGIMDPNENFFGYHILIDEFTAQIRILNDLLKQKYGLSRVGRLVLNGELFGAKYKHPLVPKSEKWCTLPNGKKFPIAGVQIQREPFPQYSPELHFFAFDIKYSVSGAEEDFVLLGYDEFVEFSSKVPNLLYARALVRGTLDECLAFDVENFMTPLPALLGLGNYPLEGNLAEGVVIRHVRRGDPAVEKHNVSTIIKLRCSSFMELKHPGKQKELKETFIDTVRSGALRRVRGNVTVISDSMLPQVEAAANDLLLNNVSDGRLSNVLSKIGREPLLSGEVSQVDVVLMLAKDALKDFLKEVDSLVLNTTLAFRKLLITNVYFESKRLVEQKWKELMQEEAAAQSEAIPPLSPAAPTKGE
TbREL1 conf: TbREL1 inhibition, confirmation | TbREL1 RNA ligation, FRET fluorescence | shares compounds with TbREL1 primary | AID 1117282 | inhibition, % at 9.66 µM | 37% of 390 active;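 active = mean inhibition across replicates above a set limit taken from the earlier primary screen, cut at about 11% in these data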
Large screens that a line does not name were inactive (follow-up assays come after a bar, where shown).

CCOC(=O)CC1c2ccccc2-n2nncc2CN1C (configuration not stated)	none
N#CCCn1cc(C(=O)Nc2ccc(F)cc2)c(-c2ccc([N+](=O)[O-])cc2)n1	TbREL1 primary 11 | TbREL1 conf inactive
CCCCOCCCn1c(N)c(C(=O)OCCOC)c2nc3ccccc3nc21	none
Cc1ccccc1-c1ccc2c(c1)CNCc1cnnn1-2	none
S=P(c1ccccc1)(c1ccccc1)c1cnc2ccccn12	none
COc1cc(O)c2c(c1)/C=C/C[C@H](O)[C@H](O)[C@@H](O)/C=C/C[C@H](C)OC2=O	none
CCCCn1c(N)c(C(=O)OCCOC)c2nc3ccccc3nc21	none
CCC(NC(=O)OCc1ccccc1)P(=O)(Oc1ccccc1)Oc1ccccc1 (configuration not stated)	none
CC(C)(C)OC(=O)NCCCCC(N)[P+](=O)O (configuration not stated)	none
CCCCn1c(NC(=O)c2ccco2)c(C(=O)OCC)c2nc3ccccc3nc21	TbREL1 primary 34 | TbREL1 conf 45
Cc1ccccc1CN1Cc2cnnn2-c2ccccc2C1C#N (configuration not stated)	TbREL1 primary 11 | TbREL1 conf inactive
O=C(NC1CC1)c1cn(Cc2ccccc2)nc1-c1ccccc1	none
N#CCCn1cc(C(=O)Nc2ccc([N+](=O)[O-])cc2)c(-c2ccccc2)n1	none
CC(C)C(NC(=O)OCc1ccccc1)P(=O)(Oc1ccccc1)Oc1ccccc1 (configuration not stated)	none
NC(Cc1ccccc1)[P+](=O)O (configuration not stated)	none
